The subject of the first assay is RIPK2.
Take `O=C(Nc1n[nH]c2nc(-c3cccs3)c(Br)cc12)C1CC1` [SB-735297]: the Kd was greater than 10000 nM.

For the compound `CC(C)c1ccc(O)cc1Nc1ccnc2ccc(C(F)(F)F)cc12` [GW482059], the Kd is greater than 10000 nM.

`CS(=O)(=O)CCNCc1nc(-c2ccc3ncnc(Nc4ccc5c(cnn5Cc5ccccc5)c4)c3c2)cs1.Cl.Cl` [GW569716] displayed a Kd of 67 nM. In other words, the double-digit nanomolar range.

Compound `Cn1cncc1-c1cc2c(Nc3ccc(OCc4ccccc4)cc3)ncnc2cn1` [GW281179] had a dissociation constant (Kd) of 65 nM.

The test system of a further assay is ROCK1.
The compound `c1ccc(-c2ccnc3[nH]ccc23)cc1` [SB-693578] gave a Kd of 150 nM. This counts as sub-micromolar.

`CC(C)c1ccc(O)cc1Nc1ccnc2ccc(C(F)(F)F)cc12` [GW482059] came in with a Kd greater than 10000 nM.

As to `Cn1cncc1-c1cc2c(Nc3ccc(OCc4ccccc4)cc3)ncnc2cn1` [GW281179], binding was characterised by a dissociation constant (Kd) of 590 nM.

The next assay concerns T1, RSK4(Kin.Dom.2-C-terminal).
T1 construct: gene RPS6KA6
With `Fc1ccc(-c2nc3n(c2-c2ccncc2)CCS3)cc1` [GI98581], the dissociation constant Kd stood at 260 nM.

As for `Fc1ccc(-c2nc[nH]c2-c2ccncc2)cc1` [SB-217360], the dissociation constant Kd was 310 nM.

`Cc1cccc2c(-c3ccncn3)c(-c3ccc(F)cc3)nn12` [GW515532]: binding was characterised by a dissociation constant (Kd) of 6800 nM.

Values taken from paper PMC5540273 (PLoS ONE, 2017).
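Further: kd values determined as follow-up on hits from a single-replicate KINOMEscan panel screen.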
